Drawing on PubChem BioAssay (NCI), this text covers growth inhibition for 20 compounds.

The panel holds about 79,000 compounds, 15% with a hit somewhere; the sample as a whole holds those more often. A number with no mark means an inactive call. Calls of active or inactive are those of the source. No stated cut-off is given here; in the data, active means growth inhibition above about 70%; inactive means the rest.

Assay [1] in a line: NCI Yeast Anticancer Drug Screen. Data for the rad50 strain (AID 155).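 Further: 0% = growth of vehicle-only cultures of the same strain.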 The following applies: S. cerevisiae rad50 strain growth inhibition; at 50.0 µM; stronger effect = higher value. Put shortly:
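Readout: growth inhibition relative to vehicle-treated cultures. Compound exposure was carried out in a genetically defined yeast strain deficient in DNA damage repair.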

Assay [2] in a line: NCI Yeast Anticancer Drug Screen. Data for the mec2-1 strain (AID 157). The following applies: S. cerevisiae mec2-1 strain, at 50.0 µM, stronger effect = higher value. The essentials: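 mec2-1 yeast strain, carrying an alteration in DNA damage repair or cell cycle control, was exposed to compounds; growth inhibition was measured relative to vehicle-treated controls.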
Assay [3] in a line: NCI Yeast Anticancer Drug Screen. Data for the sgs1 mgt1 strain (AID 161).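 Further: 0% = growth of cultures given vehicle only.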 The following applies: S. cerevisiae sgs1 mgt1 strain, at 50.0 µM, stronger effect = higher value. Put shortly:
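Compounds are added to genetically altered yeast, and growth is compared with cultures given vehicle alone to give percent inhibition.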

Assay [4] can be described thus: NCI Yeast Anticancer Drug Screen. Data for the cln2 rad14 strain (AID 165).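 Further: 0% = growth equal to vehicle treated cultures.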 The following applies: S. cerevisiae cln2 rad14 strain, at 50.0 µM, stronger effect = higher value. The essentials: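 Yeast carrying cln2 and rad14 alterations (cell cycle control and DNA damage repair) were exposed to compounds. Growth inhibition was measured against vehicle-treated controls.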
A short description of assay [5]: NCI Yeast Anticancer Drug Screen. Data for the bub3 strain (AID 167). The following applies: S. cerevisiae bub3 mutant strain, at 50.0 µM, stronger effect = higher value. Put shortly:
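Readout: yeast growth inhibition, expressed relative to vehicle-only wells. The test organism is a mutant strain from a panel with lesions in DNA repair or checkpoint genes.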

The nature of assay [6]: NCI Yeast Anticancer Drug Screen. Data for the mlh1 rad18 strain (AID 175). Particulars: S. cerevisiae mlh1 rad18 strain growth inhibition; at 50.0 µM; stronger effect = higher value. Put shortly:
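Growth inhibition of the yeast strain was measured after compound exposure and expressed relative to vehicle-treated controls. The strain carries defined defects in DNA damage repair.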

`COc1c2c(c(OC)c3c1C(=O)c1ccccc1C3=O)CC=CC2`: the growth inhibition in assay [1] was -10.6%; in assay [2], 4.7%; in assay [3], -15.4%; in assay [4], -14.7%; in assay [5], -4%; in assay [6], -4.3%.
For the compound `Cc1[nH]c(=O)[nH]c(=O)c1-n1nnc2ccccc2c1=O`, the growth inhibition was 21.9% in assay [1]; 12.8% in assay [2]; 20.7% in assay [3]; -7.05% in assay [4]; 8.3% in assay [5]; 6.8% in assay [6].
On to `Cc1cc(-n2nnc3ccccc3c2=O)on1`, for which the growth inhibition is -21.2% in assay [1]; -30.7% in assay [2]; -17.1% in assay [3]; -9.5% in assay [4]; -26% in assay [5]; 2.5% in assay [6].
For `CCOC(=O)c1c(C)[nH]c(=S)c(C#N)c1-c1cccc2ccccc12`, the growth inhibition in assay [1] was -10%; in assay [2], 9.45%; in assay [3] it was 38%; in assay [4], -12.6%; in assay [5], 17.8%; in assay [6], -31.3%.
In the case of `NC(=O)c1c[n+]([O-])ccc1[N+](=O)[O-]`, the growth inhibition in assay [1] was 40.1%; in assay [2], 5.3%; in assay [3], 34.8%; in assay [4], 28.1%; in assay [5], -14.8%; in assay [6], 18.2%.
Consider `Nc1nc(-c2ccccc2)cc(-c2ccc(F)cc2)c1-c1ccc(Cl)cc1`, for which the growth inhibition in assay [1] was 16.9%; in assay [2], -9.2%; in assay [3], 20.4%; in assay [4], 24.6%; in assay [5], -0.95%; in assay [6] it was -73.5%.
Take `C=C(CN(C)C)C(=O)c1ccc(OC)cc1`: the growth inhibition was 7.75% in assay [1]; 19% in assay [2]; -3.75% in assay [3]; 17.5% in assay [4]; 2% in assay [5]; 27.2% in assay [6].
Turning to `CCOC(=O)/C(C#N)=C\N(C)C`, the growth inhibition was 8.75% in assay [1]; -12.7% in assay [2]; 5.65% in assay [3]; 5.65% in assay [4]; 9.65% in assay [5]; 13.5% in assay [6].
`CC1SC2=NC3=C(c4ccccc4C3=O)C(c3ccccc3Cl)N2C1=O` (stereo not given): the growth inhibition in assay [1] was 15.8%; in assay [2] it was 8.75%; in assay [3], 8.55%; in assay [4], 4.95%; in assay [5], 17.9%; in assay [6] it was 23.3%.
With `C=C1CC(C)(COc2ccc3c(C)cc(=O)oc3c2)OC1=O` (stereo not given), the growth inhibition in assay [1] is 52.9%; in assay [2], 46.1%; in assay [3], 47.8%; in assay [4] it was 48.5%; in assay [5], 20.4%; in assay [6], 54.5%.
In the case of `CN(CC(=O)O)C(=N)N`, the growth inhibition is -8.3% in assay [1]; -11.8% in assay [2]; -19.9% in assay [3]; -2.75% in assay [4]; -24.6% in assay [5]; -9.2% in assay [6].
On to `Cc1ccc2cccc(OCC(=O)O)c2n1`, for which the growth inhibition in assay [1] is 5.7%; in assay [2], 13.4%; in assay [3] it was 6.1%; in assay [4], 3.45%; in assay [5] it was -8.45%; in assay [6] it was 13.3%.
For `Cc1cc2nc3c(C(O)C(O)C(O)CO)nn(-c4ccccc4)c3nc2cc1C` (stereo not given), the growth inhibition in assay [1] was -2.55%; in assay [2] it was 5.05%; in assay [3], -9.25%; in assay [4] it was -15.6%; in assay [5], -5.05%; in assay [6], 16.1%.
Regarding `CCOC(=O)c1ccc(N)c(C(O)(C(F)(F)F)C(F)(F)F)c1`, the growth inhibition in assay [1] was 94.5% (active); in assay [2], 90.7% (active); in assay [3], 94.1% (active); in assay [4], 86.3% (active); in assay [5], 92% (active); in assay [6], 95.6% (active).
For the compound `CCOC(=O)COc1cc2c(cc1Cc1ccc3c(c1)OCO3)OCO2`, the growth inhibition is 0.6% in assay [1]; 1.95% in assay [2]; -0.7% in assay [3]; 5.65% in assay [4]; 16.2% in assay [5]; 0.95% in assay [6].
In the case of `NC(=O)/C(N=Nc1ccccc1)=N\Nc1ccccc1`, the growth inhibition in assay [1] was 94.2% (active); in assay [2], 94.8% (active); in assay [3], 94.8% (active); in assay [4], 73.2% (active); in assay [5] it was 95.5% (active); in assay [6], 94.8% (active).
For the compound `O=C(/C=C(\C(=O)c1cccs1)c1cccs1)c1ccc(C(=O)/C=C(\C(=O)c2cccs2)c2cccs2)cc1`, the growth inhibition was 3.6% in assay [1]; -23.9% in assay [2]; 19% in assay [3]; -25.1% in assay [4]; -15.6% in assay [5]; -5.85% in assay [6].
For `CC(C)=CCC/C(C)=C/CO`, the growth inhibition in assay [1] is -48.8%; in assay [2], -27.8%; in assay [3] it was -3.55%; in assay [4] it was 35.1%; in assay [5], -47.8%; in assay [6], -14.2%.
With `CCOC(=O)/C(=C\c1cccc(F)c1)C(C)=O`, the growth inhibition in assay [1] was 20.6%; in assay [2], 15.3%; in assay [3] it was 7.05%; in assay [4] it was -4.9%; in assay [5], 13.7%; in assay [6], 41.5%.
Consider `COc1ccc(-n2c(C)c(COC(C)=O)c(COC(C)=O)c2C)cc1`, for which the growth inhibition is -5.4% in assay [1]; -18.2% in assay [2]; -0.55% in assay [3]; -2.8% in assay [4]; -7.55% in assay [5]; -55.2% in assay [6].
